According to PubChem BioAssay (Tox21):
Values without a mark were called inactive. Inconclusive results are not listed. Entries that show only a call come without a potency. The source made the active and inactive calls. Calls follow the shape of the full dose curve.

Target: Muscarinic acetylcholine receptor M1 (Homo sapiens) (UniProt P11229)
Assay: Cholinergic receptor muscarinic 1 (CHRM1) small molecule antagonists, cell-based qHTS assay (AID 1963588); also: nearly all actives have a fitted effect of over 40% in size; also: potency is read from the fitted curve at half-maximal effect
Conditions: CHRM1-CHO antagonist mode, calcium flux fluorescence; series mostly up to 61.5 µM; activity, negative = inhibition: at the top concentration
How it was run: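 CHRM1-CHO calcium-flux assay, antagonist mode. Cells were seeded 18 h, dye-loaded 1 h at 37 C and given compound for 5 min at RT, then acetylcholine was added at 50nM. FDSS fluorescence was read 3 min; 15 concentrations, three runs.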

Sequence of Muscarinic acetylcholine receptor M1 (Homo sapiens) (P11229 whole entry, looked up): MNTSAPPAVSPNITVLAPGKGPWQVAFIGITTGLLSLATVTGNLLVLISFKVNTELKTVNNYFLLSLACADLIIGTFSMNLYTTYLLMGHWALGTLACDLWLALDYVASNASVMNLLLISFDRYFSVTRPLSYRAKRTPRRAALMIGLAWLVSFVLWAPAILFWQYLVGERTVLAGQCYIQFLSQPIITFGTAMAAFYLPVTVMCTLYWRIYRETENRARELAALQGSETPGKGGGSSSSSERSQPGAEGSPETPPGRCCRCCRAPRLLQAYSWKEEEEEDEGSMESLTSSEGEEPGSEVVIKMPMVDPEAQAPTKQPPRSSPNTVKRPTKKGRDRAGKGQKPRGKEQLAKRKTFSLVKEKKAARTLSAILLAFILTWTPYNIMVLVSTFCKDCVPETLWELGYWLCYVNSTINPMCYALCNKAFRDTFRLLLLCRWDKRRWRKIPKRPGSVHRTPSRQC

Compound	Potency	activity, negative = inhibition
O=c1cc(-c2ccccc2)oc2ccccc12	inactive	
O=C(O)c1cc2ccccc2cc1O	inactive	
CS(=O)(=O)c1ccc(Cl)cc1	inactive	
S=C(NC1CCCCC1)NC1CCCCC1	inactive	
N[C@H](Cc1c[nH]c2ccccc12)C(=O)O	inactive	
CC[C@H](c1ccc(O)cc1)[C@@H](CC)c1ccc(O)cc1	7.29 µM (active)	
C=CC(C)(O)CCC=C(C)C (centres undefined)	inactive	
O=[N+]([O-])c1ccc2nc[nH]c2c1	inactive	
CC(C)(c1cc(Br)c(O)c(Br)c1)c1cc(Br)c(O)c(Br)c1		12.4%
BrC1CCC(Br)C(Br)CCC(Br)C(Br)CCC1Br (centres undefined)		0.144%
CCN(CC)c1ccc2c(C)cc(=O)oc2c1	inactive	
CC(=O)OCc1ccccc1	inactive	
c1ccc2c(c1)-c1cccc3c1c-2cc1ccccc13	inactive	
OCC(CO)(CO)CO	inactive	
CN1Cc2c(N)cccc2C(c2ccccc2)C1 (centres undefined)	inactive	
CCCc1ccc(O)cc1		-1.43%
Cc1cccnc1	inactive	
CCC(C)c1ccccc1O (centres undefined)	inactive	

Compound	Potency	activity, negative = inhibition
CC1=CC[C@@H]2C[C@H]1C2(C)C		-2.89% [at 12.6 µM]
OC1CCCC1	inactive	
NS(=O)(=O)c1ccc(N2CCCCS2(=O)=O)cc1		16.1% [at 28.3 µM]
N[C@@H](Cc1c[nH]c2ccccc12)C(=O)O	inactive	
CCCCCCCO	inactive	
N[C@@H](Cc1c[nH]c2ccc(O)cc12)C(=O)O	inactive	
CC(COCC(C)OC(=O)c1ccccc1)OC(=O)c1ccccc1 (centres undefined)		-26%
O=C(O)/C=C/c1ccccc1		11.4%
CCCCCOC(C)=O	inactive	
CC(=O)OC1CC(C)OC(C)O1 (centres undefined)	inactive	
COc1ccc(COC(C)=O)cc1	inactive	
CCCCCCCCCCCCOCCO	inactive	
NC[C@H](O)c1ccc(O)c(O)c1	inactive	
Cc1ccc(C(C)C)cc1O		8.85%
Nc1ccc(S(=O)(=O)Nc2ccc(Cl)nn2)cc1		32.4% [at 28.3 µM]
CC(C)(C)c1cc(Cc2cc(C(C)(C)C)c(O)c(C(C)(C)C)c2)cc(C(C)(C)C)c1O	inactive	
CCCCOCCOCCOC(=O)CCCCC(=O)OCCOCCOCCCC	inactive	

Target: Muscarinic acetylcholine receptor M1 (Homo sapiens) (UniProt P11229)
Assay: Cholinergic receptor muscarinic 1 (CHRM1) small molecule agonists, cell-based qHTS assay (AID 1963589); also: nearly all actives have a fitted effect of over 35% in size
Conditions: CHRM1-CHO cells, agonist mode, calcium flux fluorescence; series mostly up to 76.8 µM; activation: at the top concentration
How it was run: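 Human M1 in stable CHO line; 18 h plating, 1 h dye load 37 C; cpd added (agonist mode); Ca2+ fluorescence kinetic read, 1 s intervals; 15 conc, 3 runs.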

Compound	Potency	activation
O=c1cc(-c2ccccc2)oc2ccccc12	inactive	
O=C(O)c1cc2ccccc2cc1O	inactive	
CS(=O)(=O)c1ccc(Cl)cc1	inactive	
S=C(NC1CCCCC1)NC1CCCCC1	inactive	
O=C(O)CCCCCCCCCCCC(=O)O	inactive	
N[C@H](Cc1c[nH]c2ccccc12)C(=O)O	inactive	
CC[C@H](c1ccc(O)cc1)[C@@H](CC)c1ccc(O)cc1	inactive	
C=CC(C)(O)CCC=C(C)C (centres undefined)	inactive	
O=[N+]([O-])c1ccc2nc[nH]c2c1	inactive	
CC(C)(c1cc(Br)c(O)c(Br)c1)c1cc(Br)c(O)c(Br)c1	inactive	
BrC1CCC(Br)C(Br)CCC(Br)C(Br)CCC1Br (centres undefined)	inactive	
CC(=O)OCc1ccccc1	inactive	
c1ccc2c(c1)-c1cccc3c1c-2cc1ccccc13	inactive	
OCC(CO)(CO)CO	inactive	
CN1Cc2c(N)cccc2C(c2ccccc2)C1 (centres undefined)	inactive	
Cc1cccnc1	inactive	
CCC(C)c1ccccc1O (centres undefined)	inactive	
CC1=CC[C@@H]2C[C@H]1C2(C)C		-0.0486% [at 15.8 µM]

Compound	Potency	activation
OC1CCCC1	inactive	
NS(=O)(=O)c1ccc(N2CCCCS2(=O)=O)cc1		-0.283% [at 35.3 µM]
N[C@@H](Cc1c[nH]c2ccccc12)C(=O)O	inactive	
CCCCCCCO	inactive	
N[C@@H](Cc1c[nH]c2ccc(O)cc12)C(=O)O	inactive	
CC(COCC(C)OC(=O)c1ccccc1)OC(=O)c1ccccc1 (centres undefined)	inactive	
O=C(O)/C=C/c1ccccc1		-0.171%
CCCCCOC(C)=O	inactive	
CC(=O)OC1CC(C)OC(C)O1 (centres undefined)	inactive	
COc1ccc(COC(C)=O)cc1	inactive	
CCCCCCCCCCCCOCCO	inactive	
NC[C@H](O)c1ccc(O)c(O)c1	inactive	
Cc1ccc(C(C)C)cc1O		-0.0977%
Nc1ccc(S(=O)(=O)Nc2ccc(Cl)nn2)cc1		0.0716% [at 35.3 µM]
CC(C)(C)c1cc(Cc2cc(C(C)(C)C)c(O)c(C(C)(C)C)c2)cc(C(C)(C)C)c1O	inactive	
CCCCOCCOCCOC(=O)CCCCC(=O)OCCOCCOCCCC	inactive	
O=C(O)Cc1cccc(-c2cc(CCCCCCc3ccc(O[C@H]4O[C@H](CO)[C@@H](O)[C@H](O)[C@@H]4O)c(-c4cccc(CC(=O)O)c4)c3)ccc2O[C@H]2O[C@H](CO)[C@@H](O)[C@H](O)[C@@H]2O)c1		-0.265% [at 0.29 µM]

System: not listed separately
Assay: cAMP Responsive Elements (CRE) small molecule agonists, cell-based qHTS assay (AID 1963590)
Conditions: CRE-bla HEK293T, beta-lactamase FRET ratio, 3 h; series mostly up to 92.4 µM; activation: at the top concentration
How it was run: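 HEK 293T CRE-bla, 2,000 cells/well, 18 h preincubation 37 C/5% CO2; cpds (DMSO) pinned, 3 h; LiveBLAzer B/G FRET substrate, 2 h RT.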

Compound	Potency	activation
CS(=O)(=O)c1ccc(Cl)cc1	inactive	
S=C(NC1CCCCC1)NC1CCCCC1	inactive	
N[C@H](Cc1c[nH]c2ccccc12)C(=O)O	inactive	
CC[C@H](c1ccc(O)cc1)[C@@H](CC)c1ccc(O)cc1		8.21% [at 42.5 µM]
O=[N+]([O-])c1ccc2nc[nH]c2c1		-4.02%
CC(C)(c1cc(Br)c(O)c(Br)c1)c1cc(Br)c(O)c(Br)c1		17.9%
BrC1CCC(Br)C(Br)CCC(Br)C(Br)CCC1Br (centres undefined)		-0.77%
c1ccc2c(c1)-c1cccc3c1c-2cc1ccccc13		-0.115%
OCC(CO)(CO)CO	inactive	
CN1Cc2c(N)cccc2C(c2ccccc2)C1 (centres undefined)	inactive	
CCCc1ccc(O)cc1		1.76%
Cc1cccnc1	inactive	
CCC(C)c1ccccc1O (centres undefined)	inactive	
CC1=CC[C@@H]2C[C@H]1C2(C)C		0.0762% [at 19 µM]
OC1CCCC1	inactive	
NS(=O)(=O)c1ccc(N2CCCCS2(=O)=O)cc1		-0.611% [at 42.5 µM]
N[C@@H](Cc1c[nH]c2ccccc12)C(=O)O	inactive	
CCCCCCCO	inactive	
N[C@@H](Cc1c[nH]c2ccc(O)cc12)C(=O)O	inactive	
CC(COCC(C)OC(=O)c1ccccc1)OC(=O)c1ccccc1 (centres undefined)	inactive	
O=C(O)/C=C/c1ccccc1		-1.06%
CCCCCOC(C)=O		-0.995%
CC(=O)OC1CC(C)OC(C)O1 (centres undefined)	inactive	
COc1ccc(COC(C)=O)cc1	inactive	
CCCCCCCCCCCCOCCO	inactive	
Cc1ccc(C(C)C)cc1O		3.44%
Nc1ccc(S(=O)(=O)Nc2ccc(Cl)nn2)cc1		0.145% [at 42.5 µM]
CC(C)(C)c1cc(Cc2cc(C(C)(C)C)c(O)c(C(C)(C)C)c2)cc(C(C)(C)C)c1O	inactive	
CCCCOCCOCCOC(=O)CCCCC(=O)OCCOCCOCCCC	inactive	
